# A number with no mark means an inactive call. Results filed as inconclusive are left out. A call without a number means that no potency is given here. Calls of active or inactive are those of the source. Calls follow the shape of the full dose curve.
# Tests used:
# [1] = target: Acetylcholinesterase (Homo sapiens) (UniProt P22303); experiment: Acetylcholinesterase (AChE) small molecule antagonists: colormetric cell-based qHTS assay (AID 1347395); also: nearly all actives have a fitted effect of over 30% in size; also: potency is read from the fitted curve at half-maximal effect
# How it was run: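 In this cell-based qHTS, attached SH-SY5Y cells were treated with test chemicals for 30 min, after which acetylthiocholine hydrolysis was followed by DTNB colour development over 90 min at 37 C.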
# [2] = target: Acetylcholinesterase (Homo sapiens) (UniProt P22303); experiment: Acetylcholinesterase (AChE) small molecule antagonists: fluorescence cell-based qHTS assay (AID 1347398); settings: Potency: AChE activity; outcome: AChE activity; also: nearly all actives have a fitted effect of over 50% in size; also: potency is read from the fitted curve at half-maximal effect
# How it was run: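 Human SH-SY5Y cells were plated overnight at 37 C, exposed to compound for 30 min at 37 C, 5% CO2, then given acetylthiocholine plus Thiolite Green for 40 min at room temperature; thiocholine fluorescence (Ex/Em 490/520 nm) reports endogenous AChE activity.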
# [3] = target: Acetylcholinesterase (Homo sapiens) (UniProt P22303); experiment: Acetylcholinesterase (AChE) small molecule antagonists: enzyme-based qHTS assay with human liver microsomes (AID 1347399); settings: Potency: qHTS inhibition; outcome: qHTS inhibition; also: nearly all actives have a fitted effect of over 60% in size
# How it was run: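 Recombinant human AChE (50 mU/mL in the enzyme mix) and human liver microsomes (0.25 mg/mL final) were preincubated with compound and NADPH (0.25 mg/mL final) for 30 min at 37 C. Acetylthiocholine/DTNB was then added; thiocholine was read colorimetrically after 10 min at room temperature.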
# Chain of Acetylcholinesterase (Homo sapiens) (P22303 whole entry, looked up): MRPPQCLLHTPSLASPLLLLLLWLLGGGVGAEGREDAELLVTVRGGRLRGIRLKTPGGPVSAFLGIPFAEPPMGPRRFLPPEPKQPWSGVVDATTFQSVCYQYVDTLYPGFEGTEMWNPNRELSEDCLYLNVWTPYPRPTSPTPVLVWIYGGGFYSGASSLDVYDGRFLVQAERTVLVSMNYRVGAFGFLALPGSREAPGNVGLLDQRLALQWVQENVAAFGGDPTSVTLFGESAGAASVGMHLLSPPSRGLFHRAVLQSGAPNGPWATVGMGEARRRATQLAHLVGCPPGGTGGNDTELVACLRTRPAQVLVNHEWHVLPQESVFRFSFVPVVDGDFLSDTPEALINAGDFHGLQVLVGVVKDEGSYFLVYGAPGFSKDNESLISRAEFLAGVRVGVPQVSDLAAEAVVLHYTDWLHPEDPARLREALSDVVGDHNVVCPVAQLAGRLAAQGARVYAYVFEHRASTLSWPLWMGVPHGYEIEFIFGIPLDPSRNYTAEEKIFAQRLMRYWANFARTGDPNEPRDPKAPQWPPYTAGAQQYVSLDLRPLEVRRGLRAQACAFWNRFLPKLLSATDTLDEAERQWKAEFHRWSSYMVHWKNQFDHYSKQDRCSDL
smiles,measurement,setting,value
CSC(=O)c1cccc2nnsc12,Potency,[1],35.6 µM (active)
same,Potency,[2],39.9 µM (active)
same,Potency,[3],inactive
CC(C)(O)Cc1ccccc1,Potency,[1],inactive
same,Potency,[2],inactive
same,Potency,[3],inactive
C1CCC2(CCCCO2)OC1,Potency,[1],inactive
same,Potency,[2],inactive
same,Potency,[3],inactive
CC(=O)OC(OC(C)=O)c1ccc([N+](=O)[O-])o1,Potency,[1],inactive
same,Potency,[2],inactive
same,Potency,[3],inactive
O=c1c(O)c(-c2ccc(O)cc2O)oc2cc(O)cc(O)c12,Potency,[1],inactive
same,Potency,[2],inactive
same,Potency,[3],inactive
COc1cc(C(C)C)c2c(c1)S(=O)(=O)N(COc1cc(=O)n3cccc(OCCN4CCCCC4)c3n1)C2=O,Potency,[1],19 µM (active)
same,Potency,[2],6.74 µM (active)
same,"activity change, negative = inhibition",[3],-1.08% [at 23.6 µM]
O=C(OC[C@H]1O[C@@H](OC(=O)c2cc(O)c(O)c(OC(=O)c3cc(O)c(O)c(O)c3)c2)[C@H](OC(=O)c2cc(O)c(O)c(OC(=O)c3cc(O)c(O)c(O)c3)c2)[C@@H](OC(=O)c2cc(O)c(O)c(OC(=O)c3cc(O)c(O)c(O)c3)c2)[C@@H]1OC(=O)c1cc(O)c(O)c(OC(=O)c2cc(O)c(O)c(O)c2)c1)c1cc(O)c(O)c(OC(=O)c2cc(O)c(O)c(O)c2)c1,"activity, negative = inhibition",[1],1.72% [at 23.6 µM]
same,"activity change, negative = inhibition",[2],-11.1% [at 23.8 µM]
same,"activity change, negative = inhibition",[3],-0.451% [at 23.6 µM]
Oc1c(Cl)cc(Cl)c(Cl)c1Cc1c(O)c(Cl)cc(Cl)c1Cl,Potency,[1],inactive
same,Potency,[2],inactive
same,Potency,[3],inactive
CC(C)CCCCCCCCCCCCCCC(=O)O,Potency,[1],inactive
same,Potency,[2],inactive
same,Potency,[3],inactive
NC(=O)C1(N2CCCCC2)CCN(CCCN2c3ccccc3CCc3ccc(Cl)cc32)CC1,Potency,[1],inactive
same,Potency,[2],inactive
same,Potency,[3],inactive
O=S(=O)(O)c1ccc2cc(O)c(S(=O)(=O)O)cc2c1,Potency,[1],inactive
same,Potency,[2],inactive
same,Potency,[3],inactive
COc1cc(C(=O)NC2CCN(C)CC2)ccc1Nc1ncc2c(n1)N(C1CCCC1)CC(F)(F)C(=O)N2C,Potency,[1],32.6 µM (active)
same,Potency,[2],11.6 µM (active)
same,Potency,[3],inactive
CCCCC/C=C\C/C=C\CCCCCCCC(=O)NC(C)c1ccccc1 (stereo not drawn),Potency,[1],inactive
same,Potency,[2],inactive
same,Potency,[3],inactive
CCN1/C(=C/C=C/c2sc3ccccc3[n+]2CC)Sc2ccccc21,Potency,[1],10.7 µM (active)
same,Potency,[2],6.74 µM (active)
same,"activity change, negative = inhibition",[3],4.36% [at 23.6 µM]
Cn1c(=O)cc(Oc2ccc(F)cc2F)c2cnc(NCC(C)(C)O)nc21,Potency,[1],28.3 µM (active)
same,Potency,[2],28.3 µM (active)
same,Potency,[3],inactive
COc1ccc(NS(=O)(=O)c2ccc(N)cc2)nn1,Potency,[1],inactive
same,Potency,[2],inactive
same,Potency,[3],inactive
CC(=O)O[C@H]1C[C@@H]2CC[C@@H]3[C@H](CC[C@@]4(C)[C@H]3C[C@H]([N+]3(C)CCCCC3)[C@@H]4OC(C)=O)[C@@]2(C)C[C@@H]1N1CCCCC1,Potency,[1],17.4 µM (active)
same,Potency,[2],6.92 µM (active)
same,Potency,[3],inactive
c1ccc(-c2ccc(C(c3ccccc3)n3ccnc3)cc2)cc1 (stereo not drawn),Potency,[1],inactive
same,Potency,[2],inactive
same,Potency,[3],inactive
CCCCCCCCCCCCCCCCCCOS(=O)(=O)O,Potency,[1],inactive
same,Potency,[2],inactive
same,Potency,[3],inactive
CCCCCCCCCCCCOCCOS(=O)(=O)O,Potency,[1],inactive
same,Potency,[2],inactive
same,Potency,[3],inactive
CC(=O)c1ccc[nH]1,Potency,[1],inactive
same,Potency,[2],inactive
same,Potency,[3],inactive
CCCCCC/C=C\CCCCCCCC(=O)O,Potency,[1],inactive
same,Potency,[2],inactive
same,Potency,[3],inactive
CC(C)C(O)C(C)(C)CO (stereo not drawn),Potency,[1],inactive
same,Potency,[2],inactive
same,Potency,[3],inactive
Cc1nc(-c2ccc3c(c2)CCN(CCC2CCC(NC(=O)/C=C/c4ccc(F)cc4)CC2)CC3)no1 (stereo not drawn),Potency,[1],inactive
same,Potency,[2],inactive
same,Potency,[3],inactive
COc1ccc(N=Nc2cc(C)c(N=Nc3ccc(S(=O)(=O)O)cc3)cc2OC)cc1,Potency,[1],inactive
same,Potency,[2],inactive
same,Potency,[3],inactive
CCCN1C[C@H](CSC)C[C@@H]2c3cccc4[nH]cc(c34)C[C@H]21,Potency,[1],5.5 µM (active)
same,Potency,[2],12.3 µM (active)
same,outcome,[3],inactive
Cc1cc(O)c2c(O)c3c(O)cccc3cc2c1,Potency,[1],inactive
same,Potency,[2],inactive
same,Potency,[3],inactive
CN(C)CCCNCCCN,Potency,[1],35.4 µM (active)
same,Potency,[2],35.4 µM (active)
same,Potency,[3],inactive
CCN(CC)c1cccc(O)c1,Potency,[1],36.3 µM (active)
same,Potency,[2],32.4 µM (active)
same,Potency,[3],inactive
CC(C)(C)OC(=O)c1ccc(O)cc1,Potency,[1],inactive
same,Potency,[2],inactive
same,Potency,[3],inactive
NC(=O)C1CO1 (stereo not drawn),Potency,[1],inactive
same,Potency,[2],inactive
same,Potency,[3],inactive
CCCCCCCCCCCCCCCCC(C(=O)O)C(O)(CC(=O)O)C(=O)O (stereo not drawn),Potency,[1],inactive
same,Potency,[2],inactive
same,Potency,[3],inactive
Cc1nc2ccccn2c(=O)c1CCN1CCC(C(=O)c2ccc(F)cc2)CC1,Potency,[1],24.5 µM (active)
same,Potency,[2],7.76 µM (active)
same,Potency,[3],inactive
O=C(O)CCCCCCCCCCCBr,Potency,[1],inactive
same,Potency,[2],inactive
same,Potency,[3],inactive
O=S(=O)(c1ccc(OCc2ccccc2)cc1)c1ccccc1O,Potency,[1],inactive
same,Potency,[2],inactive
same,Potency,[3],inactive
CCN(CC)c1ccc2c(-c3ccc(S(=O)(=O)O)cc3S(=O)(=O)[O-])c3ccc(=[N+](CC)CC)cc-3oc2c1,Potency,[1],inactive
same,Potency,[2],41.2 µM (active)
same,Potency,[3],inactive

# Source: PubChem BioAssay (Tox21)
